Candida biofilm: kills Candida albicans biofilms; AID 834; inhibition, % at 6 µM; C. albicans biofilm + clotrimazole, Alamar Blue; 0.14% of 85,000 active;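 active = inhibition above 20%; inactive = inhibition below 20%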;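 note: preformed 24 hr biofilms exposed to compound for 48 hr; 0% = biofilm without compound and 100% = blank killed by clotrimazole plus chlorhexidine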
ERb SRC1 inh: ER-beta (human) coactivator binding inhibition. TR-FRET ER-beta LBD / SRC1-Cy5 peptide binding; receptor agonist-loaded with 1 µM estradiol. inhibition, % at 25.6 µM. 1.3% of 86,000 active. AID 633;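 active = compounds whose percent inhibition of the receptor-coactivator binding signal exceeds about 50% in the single-dose screen, limit read from the data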;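 note: 0% = receptor plus peptide wells without compound and 100% = peptide-only wells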
ERa coact pot: ER-alpha (human) coactivator binding potentiation | P03372 | TR-FRET ERalpha-LBD/SRC-Cy5 coactivator binding, 2 h; 100 = basal binding, no effect | coactivator binding (% of control), % at 25.6 µM | 1.3% of 86,000 active | AID 639; in the data active = activity above about 200%;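 note: binding measured in presence of low estradiol as agonist stimulus; 0% = peptide alone without receptor and 100% = receptor with peptide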
ERa coact inh: ER-alpha (human) coactivator binding inhibition | P03372 | TR-FRET ER-alpha LBD / SRC-1 peptide, estradiol-bound | inhibition, % at 25.6 µM | 1.7% of 86,000 active | AID 629; in the data active = inhibition above about 50%;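 note: 0% = receptor plus peptide control and 100% = peptide only without receptor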
Smad3 inh: inhibitors of human Smad3 transcription factor binding; P84022; TR-FRET Smad3/Dy647-FoxH1 peptide binding, europium anti-His; inhibition, % at 25 µM; 0.29% of 88,000 active; AID 630;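 active = compounds that reduce the energy-transfer binding signal between the protein and its labelled peptide by more than half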;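 note: 0% = Smad3 plus labelled peptide maximal FRET and 100% = peptide-only background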
Target sequence (P84022 whole entry, looked up): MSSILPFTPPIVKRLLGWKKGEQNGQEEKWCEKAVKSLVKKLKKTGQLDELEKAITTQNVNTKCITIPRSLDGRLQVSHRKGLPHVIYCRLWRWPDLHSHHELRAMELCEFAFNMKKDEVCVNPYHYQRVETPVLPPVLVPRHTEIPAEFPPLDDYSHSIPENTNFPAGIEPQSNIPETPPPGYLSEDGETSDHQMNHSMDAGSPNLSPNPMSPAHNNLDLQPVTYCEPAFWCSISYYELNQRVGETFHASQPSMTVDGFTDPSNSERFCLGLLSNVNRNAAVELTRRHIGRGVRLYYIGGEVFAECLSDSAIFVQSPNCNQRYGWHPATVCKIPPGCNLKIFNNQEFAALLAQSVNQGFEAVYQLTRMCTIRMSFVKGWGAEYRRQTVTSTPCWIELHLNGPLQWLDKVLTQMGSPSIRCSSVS
Active calls of the source: *; · = no result shown; [ ] = another dose, or the depositor's remark. The list is not random: actives were taken first. Their share in the collection is about 3.6%.

SMILES	Candida biofilm	ERb SRC1 inh	ERa coact pot	ERa coact inh	Smad3 inh
CN1CCC[C@H]1c1cccnc1.O=C(O)c1ccccc1O.O=C([OH2+])c1ccccc1O.O=C([OH2+])c1ccccc1O.[Mn+2]	·	·	·	·	-10
COc1ccc(CCNC(=O)CSc2nc3ccccc3o2)cc1	7	-10	86	1	1
CC(C)Cc1cc(C(=O)NCCCN2CCOCC2)no1	10	-4	105	-4	2
CCN(c1ccccc1)S(=O)(=O)c1ccc2[nH]cc(C(=O)NCCOC)c(=O)c2c1	5	22	46	50*	6
Cc1ccc2nc(SCC(=O)NCc3ccco3)c(C#N)cc2c1	7	24	176	21	-60
CC(C(N)=O)N1C(=O)c2cccc3cccc1c23 (centres undefined)	2	1	106	-7	6
O=C(Nc1nc(-c2ccccc2)cs1)C1CCCN(S(=O)(=O)c2ccccc2)C1 (centres undefined)	8	-1	109	-3	11
CCc1nc(SCc2cccnc2)[nH]c(=O)c1C	8	-30	111	-24	3
CC(=O)Nc1ccc(C(=O)CSc2nnc3scc(-c4ccccc4)n23)cc1	10	17	232*[fluorescence artefact?]	41	-368
CCOC(=O)Cc1csc(NC(=O)CCCN2C(=O)c3ccccc3C2=O)n1	5	-13	109	3	-3
Nc1nc(SC/C=C/C2CCCCC2)c2[nH]cnc2n1	·	·	·	·	-5
Cn1cc(NC(=O)c2cc(NC(=O)c3cc(NC=O)cn3C)cn2C)cc1C(=O)NCCC(=N)N	-5	71*	44	61*	14
CCOc1cccc2cc(C(=O)N3CCc4ccccc43)c(=O)oc12	2	-5	113	6	3
CC(NC(=O)c1cccnc1)C(c1cccs1)N1CCN(C)CC1 (centres undefined)	4	-3	103	-6	-2
O=C(CSc1nc2ccccc2c2nc3ccccc3n12)NCc1ccco1	0	48	92	74*[fluorescence artefact?]	-16
CNc1cccccc1=S	2	-7	11	96*[fluorescence artefact?]	13
CSc1ncnc2c1ncn2CC(=O)[C@@H]1CC[C@@H]2[C@H]3CCC4=CC(=O)CC[C@@]4(C)[C@@H]3CC[C@]21C	·	·	·	·	15
CC(C)CO/C(=N/S(=O)(=O)c1ccccc1)c1ccccc1	73*	-2	94	-1	1
CCOC(=O)COc1c(OC)cc(Cl)cc1C1NC(=O)NC(C)=C1C(C)=O (centres undefined)	-3	60*[fluorescence artefact?]	88	57*[fluorescence artefact?]	-4
CC(=O)N1CCN(CCN=CC2=C(O)CC(c3cccs3)CC2=O)CC1 (centres undefined)	4	20	80	4	5
Cc1cc(SCC(=O)NC(=O)NCc2ccco2)nc2c(C)cccc12	5	50	60	65*	9
COc1ccc(N(CC(=O)NCc2ccco2)S(=O)(=O)c2ccc(OC)c(OC)c2)cc1	4	54*[fluorescence artefact?]	94	2	-11
COC(=O)Cn1c2ccc(OC)cc2c2nc3ccccc3nc21	5	-4	174	5	0
O=P(O)(O)O[C@@H]1O[C@H](CO)[C@@H](O)[C@H](O)[C@H]1O	·	·	·	·	5
CC(C)(/C=N/O)/[N+]([O-])=C/c1ccco1	6	-3	112	-7	-1
SMILES	Candida biofilm	ERb SRC1 inh	ERa coact pot	ERa coact inh	Smad3 inh
COC(=O)c1cc(COc2ccc3c(c2)oc(=O)c2ccccc23)c(C)o1	5	23	230*	30	-4
Cn1c(=O)c2c(nc(SCC(=O)NCc3ccc4c(c3)OCO4)n2Cc2ccc(Cl)cc2)n(C)c1=O	3	54*[fluorescence artefact?]	32	85*[fluorescence artefact?]	11
CCCSc1nc(SCC(=O)NCc2ccccc2)c2c3c(sc2n1)COC(C)(C)C3	10	10	294*[fluorescence artefact?]	2	-56
Cc1cc(C)cc(OCc2nc3ncc(Br)cc3[nH]2)c1	1	42	333*[fluorescence artefact?]	57*	2
CCOc1ccc(C(C)=O)cc1CSc1nnc(-c2cccs2)n1CC1CCCO1 (centres undefined)	10	8	96	15	2
CCOC(=O)c1sc(NC(=O)CSc2nc(-c3ccco3)cc(C(F)(F)F)n2)c(C(=O)OC(C)C)c1C	3	-7	92	-9	-5
O=c1[nH][nH]c(=S)c(=O)[nH]1	·	·	·	·	52*
CC1(C)NC(C)(C)C(O)(C(N)=O)C1=O (centres undefined)	8	-4	119	-6	0
CN1CCN(c2ccncc2S(=O)(=O)N2CCN(C)CC2)CC1	·	·	·	·	10
O=C(C1CCCN(S(=O)(=O)c2cccc3cccnc23)C1)N1CCN(c2ccc(F)cc2)CC1 (centres undefined)	11	-5	98	7	2
Cc1cc2n(c1)CCn1c(C)ccc1-2	5	52*	9	91*[fluorescence artefact?]	7
NS(=O)(=O)c1ccc(CCNC2CC(=O)N(Cc3ccccc3)C2=O)cc1 (centres undefined)	8	1	106	7	13
O=C(NCCc1ccc(S(=O)(=O)N2CCCC2)cc1)c1cccs1	·	2	120	-6	7
COC(=O)/C(=C\Nc1ccc(Cl)cc1Cl)NC(=O)c1ccc(Cl)cc1Cl	4	46	52	74*[fluorescence artefact?]	-2
COCc1cc(C)nc(SCC(=O)Nc2ccccc2C)c1C#N	5	-11	135	-3	3
COc1ccc(Cl)cc1-c1nc(-c2ccncc2)no1	5	34	268*	30	-6
COC(=O)c1ccc(NC(=O)CN2C(=O)CSC2=O)cc1	5	8	319*[fluorescence artefact?]	1	-7
CC(C)[C@@H](C)/C=C/[C@@H](C)[C@@H]1CC[C@@H]2C3=CC=C4C[C@@H](O)CC[C@]4(C)[C@@H]3CC[C@]21C	·	·	·	·	21
COC(=O)c1[nH]c2cccc(OC)c2c1NC(=O)C(C)N1CCC(C)CC1 (centres undefined)	15	-15	130	-12	7
Cc1cc(NC(=O)CSc2nnc3c(C)cc4cc5c(cc4n23)OCO5)no1	6	26	171	52*[fluorescence artefact?]	3
CC1(C)CC(=O)C=C(NCC2CCCO2)C1 (centres undefined)	·	-6	106	-8	6
COc1ccc(CC(=O)Nc2cccc(-c3nnc(-c4cccc(C)c4)o3)c2)cc1OC	2	3	115	8	5
O=c1c2cc3c(cc2[nH]c(=S)n1Cc1ccco1)OCO3	6	7	96	2	6
C=CCn1c(COc2ccccc2-c2ccccc2)nnc1SCC(=O)NC(=O)NCc1ccco1	1	7	91	-2	2
Ic1ccc2c(c1)N(c1ccccc1)c1cc(Nc3ccc4nc5ccc(I)cc5[n+](-c5ccccc5)c4c3)ccc1N2	·	·	·	·	90*
COc1cc(-c2nnc(-c3ccc(S(=O)(=O)c4ccccc4)cc3)o2)cc(OC)c1OC	5	36	86	58*	11

Source: PubChem
